# Screening results: PubChem, National Center for Advancing Translational Sciences (NCATS)
# RORgamma inh: blocks mouse ROR gamma transcriptional activity | AID 2551 | Potency, µM (highest dose often 53.6 µM), actives largely listed as inhibitors | 5.4% of 310,000 active | P51450 | Drosophila S2 Gal4-RORgamma UAS-luciferase reporter, 20 h; further: nearly all actives have a fitted effect of over 60% in size
# Target sequence (P51450 whole entry, looked up, the tested form may be a part): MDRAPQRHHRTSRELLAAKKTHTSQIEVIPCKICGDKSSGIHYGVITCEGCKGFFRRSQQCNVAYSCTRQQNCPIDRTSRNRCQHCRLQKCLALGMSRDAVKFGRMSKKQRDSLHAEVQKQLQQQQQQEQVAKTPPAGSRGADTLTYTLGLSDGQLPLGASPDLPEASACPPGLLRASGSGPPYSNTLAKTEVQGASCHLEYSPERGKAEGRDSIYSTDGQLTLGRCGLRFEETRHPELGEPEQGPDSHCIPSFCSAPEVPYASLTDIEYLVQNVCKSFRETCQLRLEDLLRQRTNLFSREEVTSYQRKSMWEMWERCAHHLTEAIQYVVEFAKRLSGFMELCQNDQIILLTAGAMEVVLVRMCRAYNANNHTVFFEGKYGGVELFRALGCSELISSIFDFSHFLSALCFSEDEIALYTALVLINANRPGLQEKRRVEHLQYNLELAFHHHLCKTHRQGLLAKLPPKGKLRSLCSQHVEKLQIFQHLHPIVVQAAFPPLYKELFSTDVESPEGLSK
#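 Luminescence from a UAS-regulated Photinus luciferase reporter in stably transfected Drosophila Schneider cells is measured; decreased signal marks ROR gamma inhibition. Fusion expression is induced by 700 uM copper sulfate for 20 hr.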
# ALOX12 inh: ALOX12 (human) lipoxygenase inhibition; P18054; AID 1671190; 1.1% of 580,000 active; Potency, µM (highest dose often 108 µM), most hits filed as inhibitors; purified 12hLO, xylenol orange hydroperoxide absorbance
#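 Purified human 12hLO at 150 nM in 25 mM Hepes, 0.01% Triton X-100, pH 7.0, preincubated 15 min at room temperature with compound. Reaction started with 40 uM arachidonic acid, 30 min at room temperature. Hydroperoxide measured by Fe-xylenol orange, 573/405 nm absorbance ratio.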
# TDP1 cell noCPT: qHTS for Inhibitors of human tyrosyl-DNA phosphodiesterase 1 (TDP1): qHTS in cells in absence of CPT; Potency, µM (doses to about 46.2 µM), most hits filed as inhibitors; 15% of 420,000 active; DT40 Tdp1-/- hTDP1 cells, no CPT, ATP luminescence, 48 h; further: nearly all actives have a fitted effect of over 55% in size
#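 Stably hTDP1-transfected Tdp1-null chicken DT40 cells were treated with library compounds minus camptothecin and grown for at least 48 hr at 37 °C, after which cellular ATP was quantified by luminescence.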
# ELG1 DNA repair: inhibitors of ELG1-dependent DNA repair in HEK293T cells | HEK293T ELG1-luciferase reporter, luminescence, 16 h; DNA damage induced by 5-fluorouridine | AID 504467 | 2.3% of 330,000 active | Potency, µM (doses to about 46.1 µM), actives largely listed as inhibitors; further: nearly all actives have a fitted effect of over 55% in size
#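 Overnight (16 hr) co-exposure of 2,000 cells/well to 5-fluorouridine and compound at 37 °C preceded detection. Luciferase was quantified via ONE-Glo luminescence; loss of signal denotes inhibition.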
# VP16 counter: inhibits Gal4-VP16 luciferase reporter, ROR gamma counter-screen; Drosophila S2 Gal4-VP16 UAS-luciferase, luminescence, 20 h; Potency, µM (top dose mostly 53.6 µM), most hits filed as inhibitors; 3.5% of 310,000 active;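 further: Gal4-VP16 expression switched on by copper sulfate through the metallothionein promoter; nearly all actives have a fitted effect of over 50% in size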
# TDP1 cell CPT: DT40-hTDP1 cell growth loss with CPT. chicken DT40 Tdp1-/-;hTDP1 cells + 20 nM CPT, ATP luminescence, 48 h. Potency, µM (titrated, usually from 46.2 µM), hits mostly inhibitors. 12% of 420,000 active. AID 686979; further: nearly all actives have a fitted effect of over 55% in size
#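 Chicken DT40 Tdp1-/- cells stably complemented with human TDP1 were seeded at 400 cells/well in medium containing 20 nM camptothecin, exposed to pin-transferred compounds, and grown at 37 °C for at least 48 hr. Viability was read as ATP luminescence.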
# Numbers stand for hits; . = inactive; ? = inconclusive; / = no result given; [ ] = another dose, or the depositor's remark. A selection: hits, their analogues and other compounds. The true share with any hit is near 15%. The call rests on the fitted dose curve; in most records, active means well fitted curve in the direction sought with a large enough effect; inconclusive means small, poorly fitted or top-dose-only effect, or another doubt; inactive means no such curve, though single readings can be large; an effect the other way counts as inactive or inconclusive.
SMILES,RORgamma inh,ALOX12 inh,TDP1 cell noCPT,ELG1 DNA repair,VP16 counter,TDP1 cell CPT
Cn1c(=O)c2c(SCc3cccnc3)nc(CC(C)(C)C)nc2n(C)c1=O,?,.,18µM,?,.,15µM
COc1cc(OC)cc(C(=O)c2c(C)c(C#N)c3ccccn23)c1,.,.,2.3µM,.,.,2.3µM
Cc1nc(Nc2ccncc2)c2oc3ccccc3c2n1,.,.,12µM,16µM,.,10µM
C=CCc1cccc(C=Nc2cc(Br)ccc2O)c1O,.,35µM,?,.,.,?
O=C1C=CC(O)C2(CO)OC12 (stereo not given),/,.,5.8µM,/,/,16.4µM
Cc1ccc(CSC2=Nc3sccc3C3=NC(=O)CN23)cc1,.,.,.,.,.,?
COc1ccc(C(CC(=O)c2ccccc2)S(=O)(=O)c2ccc(C)cc2)cc1 (stereo not given),.,.,14µM,?,?,?
CCOC(=O)[C@@H]1[C@H]2COc3cc(OC)ccc3[C@@H]2N2C(=O)N(c3ccc(Br)cc3)C(=O)[C@@]12C,7.9µM,.,?,.,.,?
NC(N)=N/N=C/c1ccc(Cl)c(Cl)c1,.,?,16.4µM,.,.,13µM
CC(=O)C1=C(O)CC(C)(C)CC1=NCc1nc2ccccc2[nH]1,.,.,16µM,.,.,?
Cc1cc(C)n(Cc2ccc(C(=O)N/N=C/c3ccc(-c4ccc([N+](=O)[O-])cc4)o3)o2)n1,8.9µM,?,10µM,?,6.3µM,?
COc1ccc(C(=O)N(Cc2nc(-c3ccc(C)cc3)no2)C(C)C)cc1OC,.,?,?,.,.,.
CN1CC(=O)N(c2ccc([N+](=O)[O-])cc2)Cc2c1ncnc2N1CCC(N2CCOCC2)CC1,/,.,/,/,/,/
O=C1NC(=NC2CCCCC2)C2(CCN(CC3CCCCC3)CC2)N1c1cccnc1,/,.[6.33 µM],/,/,/,/
COC(=O)[C@@]12CCCCN1[C@H](c1ccc(-c3ccc(Cl)c(Cl)c3)cc1)[C@H]1C(=O)N(C)C(=O)[C@H]12,/,?,16.4µM,.,/,11.6µM
O=C(N/N=C/c1ccc2c(c1)OCO2)c1ccc(NC(=O)c2ccc(F)cc2)cc1,10µM,.,?,.,.,?
CCCCCCCCS(=O)CCCl (stereo not given),/,.,/,/,/,/
O=C(NCc1cccc(Cl)c1)C1CCN(c2ncnc3nc[nH]c23)CC1,/,.,/,/,/,/
Cc1cc(C)c(S(=O)(=O)N2CCCCC2CCNC(=O)C(=O)NCc2cccnc2)c(C)c1 (stereo not given),/,.,?,.,/,12µM
O=C(CN1C(=O)NC2(CCCCCC2)C1=O)Nc1ccc(OC(F)(F)F)cc1,/,?,9.2µM,/,/,15µM
CCOc1ccc(NC(=O)c2ccc(NC(=O)c3cn4c5c(c(N6CCN(C)CC6)c(F)cc5c3=O)OCC4C)cc2)cc1 (stereo not given),.,?,4.6µM,.,.,5.2µM
CCCN(CCC)C(=S)NC1CC2C=CC1C2 (stereo not given),?,?,?,.,.,?
O=C(NC(=S)Nc1ccc(NC(=O)c2cccs2)cc1)c1ccco1,?,.,?,?,?,?
COC(=O)c1cc2sccc2n1CC(=O)Nc1cc(OC)cc(OC)c1,.,.,.,.,.,.
O=C(NCc1ccccc1F)C1CCN(Cc2cc3ccccc3n2Cc2cccc(Cl)c2)CC1,/,?,23µM,/,/,?
SMILES,RORgamma inh,ALOX12 inh,TDP1 cell noCPT,ELG1 DNA repair,VP16 counter,TDP1 cell CPT
COc1ccccc1NC(=O)c1cc(C)oc1C,.,.,.,.,.,.
CC(C)NC(=O)NC(=O)COc1ccc2ccc(=O)oc2c1,/,.,/,/,/,/
COC(=O)c1cccc(C(=O)N2CCC(Cc3nc(-c4ccc(F)cc4)no3)CC2)c1,/,.,/,/,/,/
CC(C(=O)N1CCOCC1)n1ccc2cc(S(=O)(=O)N3CCCCCC3)ccc21 (stereo not given),/,.,/,/,/,/
O=C(c1cccs1)N(Cc1cc2ccccc2[nH]c1=O)c1ccccc1,?,.,10.3µM,.,.,13µM
CCOc1ccc2nc(N(Cc3cccnc3)C(=O)c3ccc4c(c3)OCCO4)sc2c1,/,.,21µM,/,/,?
CCc1ccc([C@@H]2CC=C(C(=O)O)[C@H](c3ccc(C(C)(C)C)cc3)N2S(=O)(=O)c2ccc(C)cc2)cc1,/,.,?,?,/,?
CC1(C)Cc2c(cnn2-c2ccc(F)cc2)C(NC(=O)c2ccoc2)C1 (stereo not given),.,.,.,.,.,.
CC[C@@]1(c2cccc(C)c2)C(=O)N(C(=O)OC)N1C(=O)OC,?,.,18µM,?,.,18µM
O=C(Nc1ccc(F)c(F)c1)c1cc(S(=O)(=O)N2CCc3ccccc32)ccc1F,/,?,10.3µM,/,/,10.3µM
